Bioassay records (PubChem)
CYP2C9 act: activators of human CYP2C9. P11712. recombinant CYP2C9, luciferin-H conversion, luminescence; hits give high values; factor 1 = untreated enzyme, 0 = blocked. activation factor at 5 µM. 96,000 tested, 1.4% active. AID 1024;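 active means activation factor of 2 or more for CYP2C9 at a 5 µM dose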;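 further: 0 = sulfaphenazole-blocked wells and 1 = vehicle-only wells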
Target sequence (P11712 whole entry, looked up): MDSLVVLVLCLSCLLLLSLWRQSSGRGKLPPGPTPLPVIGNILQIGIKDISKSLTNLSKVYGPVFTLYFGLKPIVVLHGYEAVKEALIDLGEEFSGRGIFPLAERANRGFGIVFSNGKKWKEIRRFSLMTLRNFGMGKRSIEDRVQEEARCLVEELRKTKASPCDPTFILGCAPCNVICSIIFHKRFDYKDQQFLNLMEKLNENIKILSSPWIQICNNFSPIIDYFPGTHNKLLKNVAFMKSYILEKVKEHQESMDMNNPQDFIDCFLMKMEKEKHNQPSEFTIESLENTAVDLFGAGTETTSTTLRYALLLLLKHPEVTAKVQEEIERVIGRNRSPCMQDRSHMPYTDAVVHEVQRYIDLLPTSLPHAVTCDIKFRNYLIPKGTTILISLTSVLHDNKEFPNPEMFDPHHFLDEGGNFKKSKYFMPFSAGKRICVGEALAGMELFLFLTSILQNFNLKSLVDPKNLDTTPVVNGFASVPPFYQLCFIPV
CYP2C19 act: increases human CYP2C19 enzyme activity; recombinant CYP2C19, luciferin-H EGE luminescence; hits give high values; 0 = fully inhibited enzyme, 1 = untreated enzyme; activation factor at 5 µM; AID 1025; 96,000 tested, under 10 active; P33261;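 active means activation factor of at least 2 at 5 µM in the primary screen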;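 further: 0 = wells with 2.5 mM tranylcypromine and 1 = vehicle-only wells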
PTK2B oligo ant: Pyk2 (human) oligomerization antagonism | Q14289 | Q293 cells, Pyk2 FERM NanoBiT luminescence; hits give low values | z-score (the deposit names both 25 µM and 10 µM) | 99,000 tested, 0.83% active;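 active means Z-score of -3 or lower, scaled per plate to the spread of control and sample wells; inactive means z-score above -3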;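 further: negative z-score means lost luminescence so less FERM oligomerization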
CYP2C19 inhib: inhibitors of human CYP2C19 | CYP2C19 Supersomes, luciferin-H EGE luminescence, 30 min | 96,000 tested, 21% active | inhibition, % at 5 µM;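 active means CYP2C19 inhibition above a set limit at 5 µM in the primary screen, cut at about 50% in these data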;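 further: plate controls were negative control wells for no effect and 2.5 mM tranylcypromine positive control for full effect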
CYP2C9 inh: human CYP2C9 inhibition; P11712; CYP2C9 Supersomes, luciferin-H conversion, luminescence; inhibition, % at 5 µM; 96,000 tested, 20% active; AID 777;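 active means blocking of liver enzyme CYP2C9 beyond about 50% at 5 µM, limit read from the data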
* marks the source's active call; other numbers are inactive results; nt = no result shown. Only some compounds are listed: those with a hit (about 28% of all), similar ones and a draw of the others.

SMILES	CYP2C9 act	CYP2C19 act	PTK2B oligo ant	CYP2C19 inhib	CYP2C9 inh
O=C(CN1CCN(c2ccccn2)CC1)Nc1ccccc1	0.7	0.4	-0.41	56*	32
C=CCn1c(SCC(=O)NCCCC)nc2scc(-c3ccco3)c2c1=O	nt	nt	0.5	nt	nt
COc1cccc(C(C(=O)NCc2ccco2)N(C(=O)Cn2nnc3ccccc32)C2CC2)c1OC (stereo not drawn)	0.9	0.8	1	22	7
COc1oc(-c2ccccc2)nc1C(F)(F)F	1.1	1.1	0.57	-12	-12
FC(F)(F)c1cccc(N2CCN(CC3CC4C=CC3C4)CC2)c1 (stereo not drawn)	1.5	0.7	0.76	30	-45
Cc1ccc(SCCC(=O)NCCSCc2ccccc2C)cc1	0.2	0.7	1.3	33	81*
CC1CCN(c2c([N+](=O)[O-])nn(-c3ccc4c(c3)OCCO4)[n+]2[O-])CC1	0.6	0.8	-1	19	39
CCOC(=O)C(NCc1ccc(F)cc1)(NC(=O)c1ccccc1)C(F)(F)F (stereo not drawn)	nt	nt	0.07	nt	nt
CC(C)(C)NC(=O)C(c1ccncc1)N(C(=O)c1csnn1)C1CC1 (stereo not drawn)	1	0.8	-0.92	16	-4
O=C(c1nc(-c2ccccc2)n(-c2ccccc2)n1)N1CCN(S(=O)(=O)c2ccccc2)CC1	0.3	0.9	-0.69	12	66*
CCN(CCCNC(=O)c1c(C)cc(=O)oc1C)c1cccc(C)c1	0.3	0.1	1.4	92*	72*
NC(=O)c1nsc(C(=O)N(CC(=O)NCc2ccc3c(c2)OCO3)C2CCCC2)c1N	1.1	0.6	0.54	42	-8
Brc1ccc2ncnc(NCc3ccccc3)c2c1	0.5	0.3	-0.63	74*	49
O=C1CSC(c2ccccn2)N1Cc1cn2ccccc2n1 (stereo not drawn)	1.1	0.8	-0.18	20	-11
COc1ccccc1-c1nnc2n1N=C(C(C)(C)C)CS2	0.5	0.2	-0.35	79*	46
Cc1[nH]n(-c2ccccc2)c(=O)c1C1(C(F)(F)F)C(=O)N(c2ccccc2)C2=C1C(=O)CC(C)(C)C2 (stereo not drawn)	0.3	0.8	-0.03	20	73*
COc1cccc(NC(=O)c2nnn(Cc3ccc(Br)cc3F)c2N)c1	0.9	1.2	nt	-22	11
COC(=O)C1CCN(C(=O)c2ccccc2Oc2ccccc2)CC1	0.4	0.2	-0.14	79*	55*
Cc1nccn1CC(O)Cn1c2ccccc2c2ccccc21 (stereo not drawn)	nt	nt	-0.17	nt	nt
Cc1ccccc1NC(=O)NC1(C(=O)NCCCN2CCOCC2)CCCCC1	nt	nt	0.11	nt	nt
Cc1cc([N+](=O)[O-])c(C(C)(C)C)cc1N	1	0.1	0.41	89*	0
O=C(COC(=O)CCc1ccc(S(=O)(=O)N2CCOCC2)cc1)Nc1ccc(Cl)cn1	nt	nt	-0.26	nt	nt
CC(C)(C)NC(=O)C1CN(S(=O)(=O)c2ccccc2)CCN1S(=O)(=O)c1ccccc1 (stereo not drawn)	0.9	0.6	-0.36	44	12
COCc1nc2ccccc2n1CCOc1ccccc1OC	0.8	0.4	0.54	60*	16
COc1cc(S(=O)(=O)NCCc2ccc3c(c2)OCO3)ccc1-n1cnnn1	0.1	0	1.8	96*	87*
SMILES	CYP2C9 act	CYP2C19 act	PTK2B oligo ant	CYP2C19 inhib	CYP2C9 inh
CC(C)C(CO)NC(=O)CC(=O)NC(CO)C(C)C (stereo not drawn)	0.9	1	1.1	0	7
Cc1cccc(N2CCN(C(c3cccs3)c3nnnn3C(C)(C)C)CC2)c1C (stereo not drawn)	0.5	0.6	-2.7	45	54*
COc1ccc(C2C(C(=O)OCC(=O)Nc3ccc(C)cc3)CCC(=O)N2c2ccc(OC)cc2)cc1 (stereo not drawn)	0.3	0.2	1.7	75*	74*
COc1ccc(C(c2nnnn2Cc2ccc(F)cc2)N2CCN(c3ccc(OC)cc3)CC2)cc1 (stereo not drawn)	0.5	0.6	-3	38	50
O=C(COC(=O)c1cccnc1Nc1ccccc1F)NCc1ccc2c(c1)OCO2	0.8	1	0.32	-4	21
O=C(NCc1nc2ccccc2[nH]1)c1cccc(S(=O)(=O)N2CCCC2)c1	0.6	1	1	4	39
CC(C)CCn1c(Oc2ccccc2Cl)nc2c1c(=O)n(C)c(=O)n2C	0.2	0.9	-1.3	5	85*
CCOC(=O)C1CCCN(C/C(O)=C(\C#N)c2nc(-c3ccccc3)cs2)C1 (stereo not drawn)	0.7	0.6	-0.34	45	31
N#CC(C(=O)CCN1C(=O)C2CC=CCC2C1=O)c1nc2ccccc2[nH]1 (stereo not drawn)	0.8	0.8	-0.62	19	25
O=c1c2cnn(-c3ccccc3)c2ncn1Cc1ccccn1	0.8	0.6	0.16	42	16
NS(=O)(=O)c1ccc(NC(=O)Cn2ncc3c2-c2ccccc2OC3)cc1	0.6	1.1	nt	-15	35
COc1ccc(-n2nnc3c(=O)n(Cc4ccccc4C)cnc32)cc1	0.7	0.9	0.62	9	26
CCN1C(=O)C(O)(CC(=O)c2ccccn2)c2ccccc21 (stereo not drawn)	1	1	0.81	0	0
CCc1ccc(C(C)NC(=O)Cn2cnc3c(=O)n(C)c(=O)n(C)c32)cc1 (stereo not drawn)	nt	nt	0.81	nt	nt
Cc1cccc2cc(C(c3nnnn3Cc3ccc4c(c3)OCO4)N3CCCC3)c(=O)[nH]c12 (stereo not drawn)	0.5	0.6	0.22	38	50*
S=C(Nc1ccc2c(c1)OCO2)NC1CCN(Cc2ccccc2)CC1	0.9	0.8	0.32	18	5
CCc1ccc2nc(SCC(=O)N(CC)CC)c(C#N)cc2c1	0.8	0.9	-0.95	9	22
O=C(Nc1cccc(-c2cnc3ccccc3n2)c1)c1cccc(NC(=O)c2ccco2)c1	0.2	0.3	-4.4*	69*	75*
COCCn1c(=S)[nH]c2ccc(N(C)C)cc2c1=O	0.7	0.5	-1.1	52*	32
COc1ccc(S(=O)(=O)Nc2nc3n(n2)C(c2ccc(Cl)cc2)CC(=O)N3)cc1 (stereo not drawn)	0.8	1.2	0.54	-19	20
O=S(=O)(NCc1ccccc1)c1ccc2c(c1)OCCO2	1	0.6	-0.83	38	-3
Cc1ccc(NC(=O)Nc2ccc(F)cc2)nc1	0.9	0.4	-0.24	57*	11
c1ccc(C(c2ccccc2)c2nc(-c3cccnc3)no2)cc1	0	0.1	-2.2	86*	96*
CCOC(=O)N1CCN(c2nc(C)cc(C(F)(F)F)n2)CC1	0.6	0.3	0.19	66*	41
CCC(C)n1c(SCC(=O)NCc2ccco2)nnc1-c1cccc(S(=O)(=O)N2CCOCC2)c1 (stereo not drawn)	0.8	1.1	1.3	-6	20
SMILES	CYP2C9 act	CYP2C19 act	PTK2B oligo ant	CYP2C19 inhib	CYP2C9 inh
O=C(NC12CC3CC(CC(C3)C1)C2)c1cncc(O)c1	0.9	0.9	1.1	14	13
Clc1cc(Cl)cc(CSc2nnc(-c3sccc3-n3cccc3)o2)c1	0.9	0.8	-1.6	24	12
O=C(Nc1ccccc1)N1CCC(c2ccccc2)C1 (stereo not drawn)	0.9	0.3	0.34	73*	12
Cc1ccccc1NC(=O)CSc1nnc(Cc2ccccc2)o1	nt	nt	1.3	nt	nt
O=C(CCl)Nc1cccc(-c2cnc3ccccc3n2)c1	1.3	0.2	0.35	80*	-31
O=S(=O)(c1ccc(N2CCCC2c2nc3ccccc3s2)nc1)N1CCOCC1 (stereo not drawn)	0.1	0.1	-0.73	89*	86*
O=C(COC(=O)C1(c2ccc(F)cc2)CCCC1)NC1CC1	0.8	0.4	0.45	55*	17
Cc1ccc2c(c1)[nH]c1c(=O)n(CCC3=CCCCC3)cnc12	0.9	0.4	nt	55*	7
